# Source: ChEMBL document CHEMBL3988442, “University of Dundee, Small-Polar-MMV Screening Library” (2021)
# The whole screen tested about 69,000 compounds, of which about 950 (1.4%) showed an effect of 50% or more. The full list was thinned out, with strong results kept by preference.
# Tested on: Mycobacterium tuberculosis
# Assay: Cornell M. t heat shock assay; note: in the data most compounds retested in dose-response had high values
# Assay type: functional, organism-based
# Design: dose or concentration left out as unconfirmed
row,Structure (SMILES),Percent Effect [%]
1,COc1ccccc1[C@@H]1CN(Cc2ccc3nsnc3c2)C[C@H]1C(=O)O,-17.79
2,CC(=O)N1N=C(c2ccccc2)OC1C(=O)NCCc1ccc(O)cc1 (stereo not drawn),53.53
3,CC1=C(C#N)C(=O)N(C)C(=O)/C1=C\C1=Cc2ccccc2OC1,-26.04
4,CCOc1cccc2c1OCC(=O)N(c1ccc3c(c1)OCO3)C2,-8.154
5,Cl.O=C(c1cccnc1)N1CCC2(CC1)CNc1c(F)cccc12,4.233
6,COC(=O)c1cccc(S(=O)(=O)Nc2ncc(C)s2)c1,1.16
7,Cc1ccccc1CNC(=O)Cc1c(C)nc2cc(=O)[nH]n2c1C,17.46
8,CCn1nc(C)c2nc(C)nc(NCCc3ccccc3)c21,83.2
9,Cc1cc(C(=O)NCC2OCCc3cn(CC4CC4)nc32)c(C)[nH]1 (stereo not drawn),105.1
10,CNC(=O)c1cn(C(C)(C)C)c2ncccc12,4.278
11,CNC(=O)c1cccc(C2CNCCN2C(=O)c2cccc(F)c2)c1.Cl (stereo not drawn),-24.93
12,CCOCc1cnc2n1CCN(C(=O)Cc1cccs1)C2C (stereo not drawn),-15.31
13,CC/N=c1\nc(NCC)nc2n1C(O)(Nc1cccc(C)c1C)CS2 (stereo not drawn),59.58
14,CNC(=O)C1Cn2ccnc2C2(CCN(Cc3cccnc3)CC2)O1.O=C(O)C(F)(F)F.O=C(O)C(F)(F)F.O=C(O)C(F)(F)F (stereo not drawn),-3.867
15,CCN(CC)S(=O)(=O)N1CC[C@H](c2ccccc2)[C@H]2NCCCC[C@H]21.Cl,-6.669
16,CCCc1nnc(C(=O)N(C)Cc2ccc(OC)cc2)o1,-0.8003
17,Cc1ccc(CN2CCC(O)(Cn3nc(-c4cccs4)oc3=O)CC2)o1.O=C(O)CC(O)(CC(=O)O)C(=O)O,5.66
18,COc1cc(CN2CC(=O)N(c3ccc(C)cc3)CC2C)cc(OC)c1 (stereo not drawn),23.62
19,CCOC(=O)Cc1csc(NC(=O)c2cc(=O)c(OC)c[nH]2)n1,26.29
20,Cc1csc(C(Cc2ccsc2)NC(=O)CN(C)Cc2ccccn2)n1.Cl (stereo not drawn),82.59
21,CC[C@@H]1N(Cc2ccoc2)CCC[C@]12CCC(=O)N2CCOC.O=C(O)C(F)(F)F,-21.47
22,COc1cccc(C2CCN(c3ccc4cc[nH]c4n3)C2)c1OC (stereo not drawn),36.99

row,Structure (SMILES),Percent Effect [%]
1,CCN1CC2(CC1=O)CN(Cc1ccsc1)CCN(C(=O)C(C)C)C2.O=C(O)C(F)(F)F (stereo not drawn),-8.211
2,COc1ccc(C(C)N(C)Cc2c(C3CC3)[nH]c3ncccc23)cc1.Cl (stereo not drawn),-15.93
3,Cn1cc(N2C(=O)CC[C@@H]3[C@H]2CCN3Cc2nccs2)cn1.O=C(O)C(F)(F)F,-19.88
4,O=C(O)C(F)(F)F.O=C(O)C(F)(F)F.O=C1CC[C@]2(CC[C@@H](NCc3cccnc3)CC2)N1Cc1ccccc1,-11.79
5,O=C(O)C(F)(F)F.O=C(c1ccc(F)cc1)N1CC[C@H]2[C@H]1CCN2CC1CC1,-18.24
6,COc1cc(N2C[C@@H]3COC[C@]3(COc3ncccc3F)C2)ncn1.O=C(O)C(F)(F)F.O=C(O)C(F)(F)F,-28.64
7,Cc1noc(C)c1-c1nc(C2CCCNC2)ccc1CO.Cl.Cl (stereo not drawn),6.462
8,CCOC1COC2(CCN(Cc3cccnc3OC)CC2)C1.O=C(O)C(F)(F)F.O=C(O)C(F)(F)F (stereo not drawn),16.61
9,CCc1nc(CN2CCCN(C(=O)c3cn[nH]c3CC)CC2)cs1,52.06
10,O=C(C1=CCCC1)N1C[C@@H]2COC[C@]2(COc2cccnc2)C1,1.513
11,COCC1CN(Cc2cnn(C)c2)Cc2nn(C)cc21.O=C(O)C(F)(F)F (stereo not drawn),-8.537
12,O=C(c1nn(-c2ccccc2F)cc1O)N1CCCC1,42.43
13,Cc1cnn(CC(C)NCc2csc(-c3ncccn3)n2)c1 (stereo not drawn),10.59
14,CN(C)[C@@H]1CN(C(=O)Cc2ccc(F)cc2)[C@@H]2CCCO[C@H]12.O=C(O)C(F)(F)F,-22.98
15,CN1CCN(c2ccc3ccc(C(=O)N4CCCCO4)cn23)CC1.O=C(O)C(F)(F)F,28.6
16,Cc1cnc(NC(=O)c2csc(NC3CCCC3)n2)s1,106.1
17,O=C(NC1CC1)c1cnc(-c2noc3cc(N4CCCCC4)ccc23)s1,-8.735
18,Cc1cnn(CCCNCc2csc(COc3ccccc3)n2)c1,15.28
19,O=C(O)C(F)(F)F.O=C(O)C(F)(F)F.O=C(O)C(F)(F)F.O=C1CO[C@@H]2CN(Cc3ccncc3)C[C@H]2N1Cc1ccncc1,-33.4
20,COc1cc(C(=O)NS(=O)(=O)c2cc(Cl)sc2Cl)ccc1OC(F)F,-14.59
21,O=C(O)C(F)(F)F.O=C(c1cscn1)N1CCC2(CN(Cc3ccoc3)C2)C1,-1.882
22,CC[C@H]1CN2CC[C@H]1C[C@@H]2CNC(=O)Nc1cc(OC)cc(OC)c1,76.55

row,Structure (SMILES),Percent Effect [%]
1,c1ccc(CO[C@H]2C[C@@H]3CN(Cc4cccnc4)C[C@@H]3C2)cc1,-10.82
2,Cc1nnc(N2CCOC(C)(C(=O)N(C)C)C2)c2ccccc12 (stereo not drawn),0.5691
3,Cn1ccc(C(=O)N2C[C@@H]3OCCN(c4ncccn4)[C@@H]3C2)n1.O=C(O)C(F)(F)F,-20
4,c1ccc(-c2nc(SCc3nnc(C4CC4)o3)n[nH]2)nc1,78.14
5,CC(C)c1cc(NC(=O)CN2CCCC2Cn2cccn2)on1 (stereo not drawn),-10.53
6,Cc1cc(O)c(OCC(=O)/N=c2\[nH]c(C)c(C)s2)cn1,14.69
7,CCOCC1CN(c2ccc(C)nn2)Cc2cnn(CC)c21.O=C(O)C(F)(F)F.O=C(O)C(F)(F)F (stereo not drawn),34.67
8,CCN1c2ccc(-c3cncn3CC(=O)NC(C)(C)C)cc2CC1C.Cl (stereo not drawn),85.85
9,Cc1ccccc1CS(=O)(=O)Cc1nc(C2CC2)no1,92.63
10,CCc1ccc2c(C3CN(CC4CCC4)C3)ncn2c1.O=C(O)C(F)(F)F,59.23
11,CCc1ccc(CN(C)Cc2nc(-c3cnccn3)no2)nc1,20.61
12,O=c1cc(CN2CCCC2)nc2n1CCCN(Cc1ccsc1)C2,-27.96
13,Cl.Cn1ccnc1C1(O)CCN(C(=O)Cc2ccccc2)CC1,-18.55
14,O=C(O)C(F)(F)F.O=C(O)C(F)(F)F.c1csc(CN2CCC3(CC2)CCN(CC2CC2)CC3)n1,-18.7
15,Cc1cc(C)cc(CN2CCC3(CC2)CC(Nc2ncccn2)CO3)c1.O=C(O)C(F)(F)F (stereo not drawn),-30.68
16,CN(C)c1nc2c(c(N(C)Cc3n[nH]c4c3CCCCC4)n1)CCNC2,76.86
17,COc1ccc(CC(=O)N2CC[C@@H](OC)[C@@H]2Cc2cccnc2)cc1.O=C(O)C(F)(F)F,-4.792
18,CCN(CC)S(=O)(=O)N1CCCC1c1cccc(Nc2ncc(C)s2)n1 (stereo not drawn),70.89
19,O=C(Cc1ccccc1)N1C[C@@H]2OCCN(CC3CCCO3)[C@@H]2C1.O=C(O)C(F)(F)F (stereo partly drawn),-18.47
20,COCCN(Cc1cc(O)nc2ccccc12)C(=O)NC(C)C,104.4
21,CN(Cc1cccc(C(=O)Nc2ccnn2C)c1)CC1(C)COC1,-8.064
22,O=C1NCCN1CCNc1cc(-c2ccncc2)nc2ccnn12,-39.13

row,Structure (SMILES),Percent Effect [%]
1,CC(C)(C)C(=O)NC(c1nccs1)C1CCN(CC2CCCCC2)CC1.Cl (stereo not drawn),4.524
2,Cn1ccnc1-c1noc(NCc2ccc(Br)cc2)n1,-1.325
3,CC(=O)N1CCN(Cc2ccncc2)CC2(CC(=O)N(C)C2)C1.O=C(O)C(F)(F)F.O=C(O)C(F)(F)F (stereo not drawn),-4.515
4,COc1nccnc1N1C[C@@H]2CC[C@H](C1)N(CC=C(C)C)C2=O,-19.62
5,O=C(O)C(F)(F)F.O=C(O)C(F)(F)F.O=C(O)C(F)(F)F.c1cncc(CN2CCC3(CC2)CC(c2cccnc2)CO3)c1 (stereo not drawn),-27.59
6,O=C(O)C(F)(F)F.O=c1cc(CNS(=O)(=O)C2CC2)nc2n1CCCN(CC1CC1)C2,21.63
7,Cn1cccc1C(=O)NC[C@]12COC[C@H]1CN(Cc1nccs1)C2.O=C(O)C(F)(F)F,-42.54
8,Cc1nn(C)cc1-c1cncn1CCN(C)C1CCCC1.Cl,1.181
9,O=C(O)C(F)(F)F.O=C(O)C(F)(F)F.c1ccc(N2CC[C@H](OCC3CC3)[C@@H]2Cc2cccnc2)nc1,14.43
10,N#Cc1ccc(NCCNc2ccc(C(F)(F)F)cn2)nc1,51.52
11,COc1ccc(CNC(Cc2ccsc2)c2ccc(C)cn2)cc1OC.Cl (stereo not drawn),97.07
12,Cc1cc(-c2cnc(NCc3cccnc3)nc2C(C)(C)C)on1,31.35
13,CCOc1ccccc1OCCN(C)Cc1nccn1C,-26.9
14,N#Cc1ccc(C(=O)NCCCNc2ccc(C(F)(F)F)cn2)cc1,28.89
15,Cc1oncc1C(=O)NCc1cc(=O)n2c(n1)CN(CC(C)C)CCC2.O=C(O)C(F)(F)F,-11.26
16,CC(NC(=O)OC(C)(C)C)c1nnc(S(=O)(=O)Cc2ccccc2Cl)o1 (stereo not drawn),10.13
17,COc1c[nH]c(C(=O)Nc2nc(C)cs2)cc1=O,69.04
18,O=CO.c1cc2nccc(CC3CCCN(C4CCOCC4)CC3)c2cn1 (stereo not drawn),-0.8025
19,Cc1cnn(CC2CCCN2CC(=O)Nc2cc(C)no2)c1 (stereo not drawn),35.93
20,CC(=O)N1CCN(Cc2ccccn2)CC2(CC(=O)N(C)C2)C1.O=C(O)C(F)(F)F.O=C(O)C(F)(F)F (stereo not drawn),-32.82
21,Fc1ccc(-c2n[nH]cc2CNCCn2cccn2)cc1,11.69
22,CCCNC(=O)CCC(=O)N1CCC(c2noc3cc(F)ccc23)CC1,9.612
